Assay [1] is described as follows: inhibitors of PAF-induced NFkB signaling in CF airway cells, dose response, cell-based, uHTS hits, panel, cytotoxicity readout (AID 624344). The following applies: CF bronchial epithelial cells, PAF-induced NFkB reporter inhibition, with PAF, run 1; at 79 µM (top of the series) unless noted.
Test in assay [2]: as above
The following applies: CF bronchial epithelial cells, PAF-induced NFkB reporter inhibition, with PAF, run 2; at 79 µM (top of the series) unless noted.

One may read the inhibition as the change of the read-out against control, counted positive when it falls. `Cc1nc2c(O)c3c(c(O)c2nc1C)C1C=CC3CC1`: the inhibition in assay [1] was 114%; in assay [2], 103%.

Regarding `CCOc1ccc(-n2c(C)c(C(C)=O)c3cc(OC(C)=O)ccc32)cc1`, the inhibition was found to be 89% in assay [1] and 90% in assay [2].

Regarding `CCOCC(=O)NC1CCc2cc(OC(=O)COCC)c(OC)c(OC)c2-c2ccc(SC)c(=O)cc21` (stereo unspecified), the inhibition in assay [1] was 45.7%; in assay [2], 85.3%.

(Values after PubChem BioAssay.)
